Reference: PubChem BioAssay (Tox21)
Records with an inconclusive call do not appear. Entries that show only a call come without a potency. Calls of active or inactive are those of the source. Unless noted, calls follow the shape of the dose curve; as a rule, active = well fitted curve in the direction sought with a large enough effect in the repeat runs; inconclusive = weak or mixed curves; inactive = no such curve, though single readings can be large; an effect the other way counts as inactive or inconclusive.

Experiments:
[1] = target: Aryl hydrocarbon receptor (Homo sapiens) (UniProt P35869); assay: qHTS assay to identify small molecule that activate the aryl hydrocarbon receptor (AhR) signaling pathway (AID 743085); also: nearly all actives have a fitted effect of over 15% in size; also: potency is read from the fitted curve at half-maximal effect;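 as to activation: HG2L7.5c1 human HepG2 liver cells with stably integrated DRE-driven firefly reporter; series mostly up to about 70 µM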
In short: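 Stably transfected human liver carcinoma cells (HG2L7.5c1; 20 DRE-firefly luciferase) were incubated 5 h, dosed, and kept 24 h at 37C. Agonism was scored from increased luciferase luminescence.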

[2] = qHTS assay to identify small molecule that activate the aryl hydrocarbon receptor (AhR) signaling pathway - cell viability counter screen (AID 743086); also: nearly all actives have a fitted effect of over 45% in size; also: potency is read from the fitted curve at half-maximal effect
In short: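 HepG2-AhR-luc (HG2L7.5c1) cells, 4000/well, were preincubated 5 h at 37C, exposed to compound in qHTS format for 24 hr at 37C, then given CellTiter-Fluor for 30 min; viability was read as fluorescence in the reporter wells.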

[3] = qHTS assay to identify small molecule antagonists of the peroxisome proliferator-activated receptor gamma (PPARg) signaling pathway - cell viability counter screen (AID 743194); also: nearly all actives have a fitted effect of over 55% in size
In short: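 PPARg-UAS-bla HEK293H cells were plated, rested 5 h at 37 C, then treated with compounds plus rosiglitazone (50 nM final) for 17 h at 37 C; viability was then read by CellTiter-Glo luminescence after 30 min at room temperature.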

[4] = qHTS assay for small molecule agonists of the antioxidant response element (ARE) signaling pathway - cell viability counter screen (AID 743203; calls by dose curve; also: nearly all actives have a fitted effect of over 55% in size; also: potency is read from the fitted curve at half-maximal effect)
In short: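 ARE-bla HepG2 cells were plated, rested 5 h at 37C/5% CO2, then exposed to compounds in DMSO for 16 h. Viability was read as CellTiter-Glo luminescence after 30 min at room temperature, in the same wells as the ARE screen.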

[5] = qHTS assay for small molecule activators of the heat shock response signaling pathway - cell viability counter screen (AID 743209); also: nearly all actives have a fitted effect of over 50% in size
In short: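 HSE-bla HeLa cells plated overnight, then exposed to Tox21 compounds (23 nL in DMSO) for 5 h at 37 C. After the bla reporter read, CellTiter-Glo was added in the same wells and luminescence read after 30 min at room temperature.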

[6] = qHTS assay for small molecule activators of the heat shock response signaling pathway (AID 743210; active = well fitted activation curve with a large enough effect in the signal ratio in the repeat runs, with a control signal flat, not every such curve was filed as active; the % refers to the signal ratio;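 also: HeLa cells with beta-lactamase reporter driven by heat shock elements; series mostly up to about 63 µM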)
In short: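 Reporter gene assay: HeLa cells stably bearing an HSE-bla construct, compound treatment 5 h at 37 C, LiveBLAzer substrate 2.5 h at RT, fluorescence intensity.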

[7] = qHTS assay to identify small molecule agonists of the peroxisome proliferator-activated receptor delta (PPARd) signaling pathway - cell viability counter screen (AID 743211); also: nearly all actives have a fitted effect of over 55% in size; also: potency is read from the fitted curve at half-maximal effect
In short: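 In the same wells used for beta-lactamase reporter measurement, cytotoxicity is scored by CellTiter-Glo. HEK293H PPARd-bla cells receive compound for 17 h at 37C following a 5 h settling period.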

[8] = target: Peroxisome proliferator-activated receptor delta (Homo sapiens) (UniProt Q03181); assay: qHTS assay to identify small molecule agonists of the peroxisome proliferator-activated receptor delta (PPARd) signaling pathway (AID 743212; calls by dose curve)
In short: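 A PPARd-bla HEK293H line with beta-lactamase under an Upstream Activator Sequence is treated with compounds at 37 C. Substrate loading for 2 h at room temperature precedes the fluorescence measurement.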

[9] = qHTS assay to identify small molecule antagonists of the peroxisome proliferator-activated receptor delta (PPARd) signaling pathway - cell viability counter screen (AID 743213); also: nearly all actives have a fitted effect of over 50% in size; also: potency is read from the fitted curve at half-maximal effect
In short: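 Cytotoxicity counter screen: CellTiter-Glo luminescence read 30 min after addition, in the same wells as the reporter assay. There, PPARd UAS-bla HEK293H cells (3000/well) were treated 17 h at 37 C with compound and 300 nM L165041.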

[10] = target: Peroxisome proliferator-activated receptor delta (Homo sapiens) (UniProt Q03181); assay: qHTS assay to identify small molecule antagonists of the peroxisome proliferator-activated receptor delta (PPARd) signaling pathway (AID 743215; active = well fitted inhibition curve with a large enough effect in the signal ratio in the repeat runs, not every such curve was filed as active; the % refers to the signal ratio;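 also: cells stimulated with agonist L165041 at 300 nM final during compound exposure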; also: potency is read from the fitted curve at half-maximal effect)
In short: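 PPARd-bla HEK293H cells (UAS-bla reporter) preincubated 5 h, then given compound plus 300 nM final L165041 agonist for 17 h at 37 C. Beta-lactamase activity read by LiveBLAzer B/G FRET substrate fluorescence after 2 h at room temperature.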

[11] = qHTS assay to identify small molecule antagonists of the farnesoid-X-receptor (FXR) signaling pathway - cell viability counter screen (AID 743221; active = well fitted cell-killing curve with a large enough effect in the repeat runs, not every such curve was filed as active; also: nearly all actives have a fitted effect of over 50% in size)
In short: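 Here viability was scored by luminescence after CellTiter-Glo addition to wells already read for beta-lactamase. Prior treatment: compound plus CDCA (50 uM final), 16 h, 37 C, HEK 293T FXR-bla cells.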

[12] = target: Vitamin D3 receptor (Homo sapiens) (UniProt P11473); assay: qHTS assay to identify small molecule agonists of the vitamin D receptor (VDR) signaling pathway (AID 743222; calls by dose curve)
In short: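 VDR-bla cells plated 4 h at 37 C, then exposed to compounds for 16 h at 37 C. Beta-lactamase reporter activity measured by fluorescence after 2 h room-temperature loading with LiveBLAzer B/G FRET substrate.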

[13] = target: Vitamin D3 receptor (Homo sapiens) (UniProt P11473); assay: qHTS assay to identify small molecule antagonists of the vitamin D receptor (VDR) signaling pathway (AID 743223; active = well fitted inhibition curve with a large enough effect in the signal ratio in the repeat runs, not every such curve was filed as active; the % refers to the signal ratio)
In short: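 Inhibition of agonist-driven VDR signalling is scored in VDR-bla cells: 3 nM final 1alpha,25-dihydroxyvitamin D3 plus compound, 16 h at 37C, then beta-lactamase detection by FRET substrate fluorescence after 2 h.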

[14] = qHTS assay to identify small molecule agonists of the vitamin D receptor (VDR) signaling pathway - cell viability counter screen (AID 743224); also: nearly all actives have a fitted effect of over 50% in size; also: potency is read from the fitted curve at half-maximal effect
In short: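 VDR-bla cells, 4 h after plating, exposed to compounds for 16 h at 37C; viability then read in the same wells as CellTiter-Glo luminescence after 30 min at room temperature, following the bla FRET read.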

[15] = target: Peroxisome proliferator-activated receptor gamma (Homo sapiens) (UniProt P37231); assay: qHTS assay to identify small molecule agonists of the peroxisome proliferator-activated receptor gamma (PPARg) signaling pathway (AID 743094; active = well fitted activation curve with a large enough effect in the signal ratio in the repeat runs, not every such curve was filed as active; the % refers to the signal ratio)
In short: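 GeneBLAzer PPARg UAS-bla HEK293H cells were plated, rested 5 h, then exposed to compounds for 17 h at 37C. Beta-lactamase activity was read by LiveBLAzer B/G FRET substrate fluorescence after 1 h at room temperature.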

[16] = target: Peroxisome proliferator-activated receptor gamma (Homo sapiens) (UniProt P37231); assay: qHTS assay to identify small molecule antagonists of the peroxisome proliferator-activated receptor gamma (PPARg) signaling pathway (AID 743191; calls by dose curve; also: nearly all actives have a fitted effect of over 30% in size; also: potency is read from the fitted curve at half-maximal effect)
In short: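 GeneBLAzer PPARg UAS-bla HEK293H cells carrying a UAS-driven beta-lactamase reporter were plated at 3000 cells/well, preincubated 5 h at 37C, then given compound for 17 h at 37C; LiveBLAzer B/G FRET substrate was read after 1 h at room temperature.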

[17] = qHTS assay for small molecule agonists of the antioxidant response element (ARE) signaling pathway (AID 743202; active = well fitted activation curve with a large enough effect in the signal ratio in the repeat runs, not every such curve was filed as active; the % refers to the signal ratio; also: potency is read from the fitted curve at half-maximal effect)
In short: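 Compounds delivered in DMSO to ARE-bla HepG2 cells (2,000 cells/well, pre-incubated 5 h) and left 16 h at 37 C. LiveBLAzer B/G FRET substrate then added for 2 h at RT before fluorescence reading.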

[18] = qHTS assay to identify small molecule agonists of the farnesoid-X-receptor (FXR) signaling pathway - cell viability counter screen (AID 743218); also: nearly all actives have a fitted effect of over 45% in size; also: potency is read from the fitted curve at half-maximal effect
In short: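 FXR-UAS-bla HEK 293T cells exposed to compounds for 16 h at 37C. Cytotoxicity read in the same wells by CellTiter-Glo luminescence after 30 min at room temperature, following the beta-lactamase FRET read.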

[19] = target: Bile acid receptor (Homo sapiens) (UniProt Q96RI1); assay: qHTS assay to identify small molecule agonists of the farnesoid-X-receptor (FXR) signaling pathway (AID 743220; active = well fitted activation curve with a large enough effect in the signal ratio in the repeat runs, not every such curve was filed as active; the % refers to the signal ratio)
In short: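 Beta-lactamase reporter under UAS control in GeneBLAzer FXR HEK 293T cells (5000/well) measured with LiveBLAzer FRET substrate after 2 h at room temperature. Compound exposure lasted 16 h at 37C.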

[20] = target: Bile acid receptor (Homo sapiens) (UniProt Q96RI1); assay: qHTS assay to identify small molecule antagonists of the farnesoid-X-receptor (FXR) signaling pathway (AID 743217; active = well fitted inhibition curve with a large enough effect in the signal ratio in the repeat runs, not every such curve was filed as active; the % refers to the signal ratio)
In short: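 FXR-UAS-bla HEK 293T cells (beta-lactamase reporter) given compound plus chenodeoxycholic acid (50 uM final), 16 h at 37C. LiveBLAzer B/G FRET substrate added for 2 h at room temperature; fluorescence read.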

Chain of Peroxisome proliferator-activated receptor gamma (Homo sapiens) (P37231 whole entry, looked up): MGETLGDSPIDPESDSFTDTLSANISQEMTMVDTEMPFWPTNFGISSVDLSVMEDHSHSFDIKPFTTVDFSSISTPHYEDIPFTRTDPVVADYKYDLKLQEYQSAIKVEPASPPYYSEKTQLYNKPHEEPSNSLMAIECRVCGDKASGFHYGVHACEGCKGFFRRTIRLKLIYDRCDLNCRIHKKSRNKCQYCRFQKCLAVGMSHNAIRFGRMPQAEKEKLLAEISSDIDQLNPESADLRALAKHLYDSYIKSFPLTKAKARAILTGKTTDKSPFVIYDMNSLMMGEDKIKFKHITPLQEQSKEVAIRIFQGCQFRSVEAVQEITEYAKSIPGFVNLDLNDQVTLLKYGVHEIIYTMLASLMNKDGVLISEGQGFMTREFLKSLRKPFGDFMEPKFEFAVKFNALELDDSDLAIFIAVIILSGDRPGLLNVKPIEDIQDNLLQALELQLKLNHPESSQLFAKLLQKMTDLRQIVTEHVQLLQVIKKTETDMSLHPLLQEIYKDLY
Chain of Aryl hydrocarbon receptor (Homo sapiens) (P35869 whole entry, looked up): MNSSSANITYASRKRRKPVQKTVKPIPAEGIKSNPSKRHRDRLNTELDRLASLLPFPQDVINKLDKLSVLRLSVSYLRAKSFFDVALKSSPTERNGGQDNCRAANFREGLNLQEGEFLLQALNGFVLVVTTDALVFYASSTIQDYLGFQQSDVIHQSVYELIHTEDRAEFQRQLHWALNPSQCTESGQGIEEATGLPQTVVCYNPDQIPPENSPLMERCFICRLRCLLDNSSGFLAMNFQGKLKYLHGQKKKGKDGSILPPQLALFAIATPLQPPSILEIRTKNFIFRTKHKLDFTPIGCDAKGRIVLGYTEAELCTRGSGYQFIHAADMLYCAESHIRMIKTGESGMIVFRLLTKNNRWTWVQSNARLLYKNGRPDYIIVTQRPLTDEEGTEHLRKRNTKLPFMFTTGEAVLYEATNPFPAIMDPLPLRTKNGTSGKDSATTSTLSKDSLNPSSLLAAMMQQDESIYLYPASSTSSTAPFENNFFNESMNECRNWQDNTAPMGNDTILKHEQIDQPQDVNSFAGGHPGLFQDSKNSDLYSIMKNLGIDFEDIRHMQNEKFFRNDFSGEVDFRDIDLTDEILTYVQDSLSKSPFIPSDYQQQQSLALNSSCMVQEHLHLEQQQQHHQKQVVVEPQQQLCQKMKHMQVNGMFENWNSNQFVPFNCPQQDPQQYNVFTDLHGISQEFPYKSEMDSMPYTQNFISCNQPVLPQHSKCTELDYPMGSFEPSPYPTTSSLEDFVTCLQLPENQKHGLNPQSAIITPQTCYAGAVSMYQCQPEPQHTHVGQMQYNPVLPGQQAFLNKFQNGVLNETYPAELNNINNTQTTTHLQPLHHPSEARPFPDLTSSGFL
Chain of Vitamin D3 receptor (Homo sapiens) (P11473 whole entry, looked up): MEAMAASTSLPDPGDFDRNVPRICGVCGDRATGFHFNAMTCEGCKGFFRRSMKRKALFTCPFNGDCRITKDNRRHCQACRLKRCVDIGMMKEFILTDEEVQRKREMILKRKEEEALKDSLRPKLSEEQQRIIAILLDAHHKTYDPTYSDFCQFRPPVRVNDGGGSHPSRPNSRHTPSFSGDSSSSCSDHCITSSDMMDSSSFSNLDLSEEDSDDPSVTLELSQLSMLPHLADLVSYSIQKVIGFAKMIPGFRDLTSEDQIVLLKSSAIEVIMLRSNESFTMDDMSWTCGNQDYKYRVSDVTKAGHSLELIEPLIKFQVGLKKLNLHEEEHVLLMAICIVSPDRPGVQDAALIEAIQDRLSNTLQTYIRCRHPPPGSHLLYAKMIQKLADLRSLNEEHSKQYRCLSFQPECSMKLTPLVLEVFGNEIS
Chain of Peroxisome proliferator-activated receptor delta (Homo sapiens) (Q03181 whole entry, looked up): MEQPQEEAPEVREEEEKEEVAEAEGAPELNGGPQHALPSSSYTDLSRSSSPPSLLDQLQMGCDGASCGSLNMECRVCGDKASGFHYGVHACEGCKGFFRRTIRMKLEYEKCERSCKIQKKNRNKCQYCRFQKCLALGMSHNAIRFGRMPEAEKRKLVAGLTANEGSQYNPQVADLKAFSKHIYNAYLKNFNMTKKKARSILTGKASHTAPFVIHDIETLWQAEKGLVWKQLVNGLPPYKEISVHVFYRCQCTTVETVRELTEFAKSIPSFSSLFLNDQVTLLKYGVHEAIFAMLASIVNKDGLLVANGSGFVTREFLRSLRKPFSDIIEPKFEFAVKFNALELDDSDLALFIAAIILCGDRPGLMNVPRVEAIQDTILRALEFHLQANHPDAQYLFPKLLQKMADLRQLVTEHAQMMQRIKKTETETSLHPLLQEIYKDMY
Chain of Bile acid receptor (Homo sapiens) (Q96RI1 whole entry, looked up): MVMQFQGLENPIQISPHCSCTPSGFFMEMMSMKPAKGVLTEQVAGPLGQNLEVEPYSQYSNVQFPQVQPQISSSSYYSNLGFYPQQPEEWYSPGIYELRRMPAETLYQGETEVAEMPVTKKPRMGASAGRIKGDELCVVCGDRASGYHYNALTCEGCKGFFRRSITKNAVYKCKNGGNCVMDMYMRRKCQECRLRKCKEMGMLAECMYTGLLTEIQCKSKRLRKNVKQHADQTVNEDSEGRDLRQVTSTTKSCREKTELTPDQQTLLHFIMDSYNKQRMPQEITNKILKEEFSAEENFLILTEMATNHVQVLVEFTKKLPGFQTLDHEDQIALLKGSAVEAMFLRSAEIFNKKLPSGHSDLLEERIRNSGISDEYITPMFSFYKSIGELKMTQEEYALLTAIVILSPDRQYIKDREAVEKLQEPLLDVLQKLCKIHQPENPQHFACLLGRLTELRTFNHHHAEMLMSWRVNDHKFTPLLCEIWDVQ

Compound | Potency [1] | Potency [2] | Potency [3] | Potency [4] | Potency [5] | Potency [6] | Potency [7] | Potency [8] | Potency [9] | Potency [10] | Potency [11] | outcome [12] | outcome [13] | Potency [14] | Potency [15] | Potency [16] | Potency [17] | Potency [18] | Potency [19] | Potency [20]
Brc1cc(-c2ccc(Br)c(Br)c2Br)cc(Br)c1Br | 8.5 µM (active) | inactive | inactive | inactive | inactive | inactive | inactive | inactive | inactive | inactive | inactive | inactive | inactive | inactive |  |  |  |  |  | 
O=C(CCCCCCC(=O)Nc1ccccc1)NO | inactive | inactive |  |  | inactive | inactive | inactive | inactive | inactive | inactive | inactive |  | inactive | inactive |  |  |  |  |  | 
OC/C(Br)=C(\Br)CO | inactive |  | inactive | inactive | inactive | inactive | inactive | inactive | inactive | inactive | inactive | inactive | inactive | inactive | inactive | inactive | inactive | inactive |  | 
Nc1nc(Cl)nc2c1ncn2[C@@H]1O[C@H](CO)[C@@H](O)[C@@H]1F | inactive | inactive | inactive | inactive | inactive | inactive | inactive | inactive | inactive |  | inactive | inactive |  | inactive |  |  |  | inactive | inactive | 
O=C(N/N=C/c1ccc([N+](=O)[O-])o1)c1ccc(O)cc1 | inactive | 11.4 µM (active) |  | 23.7 µM (active) | inactive | inactive | inactive |  | inactive |  | inactive |  |  |  | inactive |  |  | inactive |  | 
CCCCN(CCCC)C(=S)SSC(=S)N(CCCC)CCCC | inactive | inactive | inactive | inactive | inactive |  | inactive | inactive |  | 21.7 µM (active) | inactive |  | inactive | 12.2 µM (active) |  | 24.3 µM (active) |  |  |  | 
CC(C)(CCl)c1ccccc1 | inactive | inactive | inactive | inactive | inactive |  | inactive | inactive | inactive | inactive | inactive | inactive | inactive |  |  |  | inactive | inactive | inactive | inactive
CCCCC1C(=O)N(c2ccccc2)N(c2ccc(O)cc2)C1=O (configuration not stated) | inactive | inactive | inactive | inactive |  |  |  |  | inactive | inactive |  |  |  | inactive |  |  | 29.8 µM (active) | inactive |  | 
O=C(N[C@@H](c1ccccc1)[C@@H]1CCCCN1)c1cccc(C(F)(F)F)c1Cl | inactive | 24.3 µM (active) |  | 21.7 µM (active) | inactive | inactive | 27.5 µM (active) |  | 27.5 µM (active) |  | inactive |  | inactive | 30.9 µM (active) |  |  |  | 43.6 µM (active) | inactive | 
CC(C)(C)C(=O)C(Oc1ccc(Cl)cc1)n1ccnc1 (configuration not stated) | 23.7 µM (active) | inactive | inactive | inactive | inactive |  | inactive | inactive | inactive | inactive | inactive |  |  | inactive |  |  | inactive | inactive | inactive | inactive
CO[C@H]1C=CO[C@@]2(C)Oc3c(C)c(O)c4c(O)c(c5c(c4c3C2=O)=NC2(CCN(CC(C)C)CC2)N=5)NC(=O)/C(C)=C\C=C/[C@H](C)[C@H](O)[C@@H](C)[C@@H](O)[C@@H](C)[C@H](OC(C)=O)[C@@H]1C | inactive | 15 µM (active) | inactive |  | inactive | inactive | 24 µM (active) |  |  |  |  |  |  |  |  |  |  |  | inactive | 
CCCCCCCCCCOS(=O)(=O)O | inactive | inactive | inactive | inactive | inactive | inactive | inactive |  | inactive |  | inactive |  | inactive | inactive |  |  |  |  | inactive | inactive
CCNC(=O)N1CCN(CCCC(c2ccc(F)cc2)c2ccc(F)cc2)CC1 | inactive | 13.3 µM (active) | inactive |  | inactive | inactive |  | inactive | inactive |  | inactive |  | inactive |  |  |  |  | inactive |  | 
CCN(CC)CCNC(=O)c1ccc(NC(C)=O)cc1 | inactive |  | inactive | inactive | inactive | inactive | inactive | inactive | inactive | inactive | inactive | inactive |  | inactive | inactive |  | inactive | inactive | inactive | inactive
